Test results published in PubChem BioAssay AID2533 (National Center for Advancing Translational Sciences (NCATS), 2010).
Records with an inconclusive call do not appear. Activity calls are given as the source filed them. The call rests on the fitted dose curve; in most records, active means well fitted activation curve with a large enough effect; inconclusive means small, poorly fitted or top-dose-only effect; inactive means flat fitted curve, though single readings scatter.

target: Pyruvate kinase PKM (Homo sapiens) (UniProt P14618); test: Confirmation Concentration-Response Assay for Activators of Human Muscle isoform 2 Pyruvate Kinase: for Probe SAR; conditions: purified PKM2, ATP generation, Kinase-Glo luminescence; series mostly up to 57.5 µM; further: nearly all actives have a fitted effect of over 60% in size
Procedure, shortened: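 Purified hPK-M2 at 0.1 nM final converted ADP (0.1 mM) and PEP (0.5 mM) to ATP over 1 hour at room temperature in imidazole buffer, pH 7.2. ATP formed was measured by Kinase-Glo luminescence, normalized to no-enzyme and uninhibited controls.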
Potency means the concentration at half of the fitted maximal effect.

Sequence of Pyruvate kinase PKM (Homo sapiens) (P14618 whole entry, looked up, canonical isoform): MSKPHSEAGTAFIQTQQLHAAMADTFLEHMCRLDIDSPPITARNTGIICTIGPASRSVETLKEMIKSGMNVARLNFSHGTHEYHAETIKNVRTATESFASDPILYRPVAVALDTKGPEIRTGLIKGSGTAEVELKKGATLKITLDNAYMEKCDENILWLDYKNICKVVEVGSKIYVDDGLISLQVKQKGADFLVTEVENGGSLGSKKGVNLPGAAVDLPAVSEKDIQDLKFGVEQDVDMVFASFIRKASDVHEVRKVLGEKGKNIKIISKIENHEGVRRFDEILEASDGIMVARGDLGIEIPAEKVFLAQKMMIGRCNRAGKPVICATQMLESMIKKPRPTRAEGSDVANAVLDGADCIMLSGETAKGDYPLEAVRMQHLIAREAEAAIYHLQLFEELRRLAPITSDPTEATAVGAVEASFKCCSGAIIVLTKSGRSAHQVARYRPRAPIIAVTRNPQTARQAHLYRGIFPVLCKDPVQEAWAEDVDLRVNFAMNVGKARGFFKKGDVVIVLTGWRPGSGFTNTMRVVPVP

Potency, active:
CSc1cc2c(s1)c1cnn(Cc3cccc(O)c3)c(=O)c1n2C 41.1 nM, CC(=O)Nc1cccc(S(=O)(=O)N2CCN(S(=O)(=O)c3c(F)cccc3F)CC2)c1 14600 nM, COc1cc(F)c(S(=O)(=O)N2CCN(S(=O)(=O)c3cccs3)CC2)c(F)c1 36.6 nM, O=C1CCc2cc(S(=O)(=O)Nc3ccc4ccccc4c3)ccc2N1 5170 nM, Cc1ccc(Nc2c(-c3ccc(C)s3)nc3ccccn23)cc1 14600 nM, O=C1CCc2cc(Cl)c(S(=O)(=O)Nc3ccc(Cl)c(Cl)c3)cc2N1 73 nM, CC(=O)N1CCc2cc(S(=O)(=O)Nc3ccc(C)c(C)c3)ccc21 1630 nM, Cc1cc2c(s1)c1cnn(Cc3cc(F)ccc3F)c(=O)c1n2C 1120 nM, O=C1CCc2cc(S(=O)(=O)Nc3ccc(F)cc3)ccc2N1 6510 nM, Nc1ccc(S(=O)(=O)N2CCCN(S(=O)(=O)c3ccc4c(c3)OCCO4)CC2)cc1 1030 nM, Cc1cc(C)n2c(Nc3ccccc3)c(-c3ccc(C)o3)nc2n1 16300 nM, Cc1ccc(NS(=O)(=O)c2cc3c(cc2Br)NC(=O)CO3)cc1C 18300 nM, CCNc1cccc(S(=O)(=O)N2CCN(S(=O)(=O)c3ccc4c(c3)OCCO4)CC2)c1 81.9 nM, Cc1ccc(NS(=O)(=O)c2cccc(Cl)c2)cc1C 16300 nM, CC(=O)Nc1cccc(S(=O)(=O)N2CCN(S(=O)(=O)c3ccc4c(c3)OCCO4)CC2)c1 1030 nM, CN(C)c1cccc(S(=O)(=O)N2CCCN(S(=O)(=O)c3ccc4c(c3)OCCO4)CC2)c1 163 nM, Cc1c(Cl)cccc1NS(=O)(=O)c1cc2c(cc1F)NC(=O)CC2 3660 nM, O=C1CCc2cc(S(=O)(=O)Nc3ccc(F)c(Cl)c3)ccc2N1 291 nM

Potency, inactive:
O=C1CCc2cc([S+](=O)([O-])Nc3ccc(N[S+](=O)([O-])c4ccc5c(c4)CCC(=O)N5)cc3)ccc2N1, Nc1ccccc1OC1=NS(=O)(=O)c2ccccc21, Cc1ccc(Nc2c(-c3ccsc3)nc3cccc(C)n23)cc1, Cc1ccc(Nc2c(-c3ccsc3)nc3c(C)cccn23)cc1, O=C1c2ccccc2C(=O)N1c1ccccn1, CC(=O)Nc1cccc(OC2=NS(=O)(=O)c3ccccc32)c1, O=S1(=O)N=C(Oc2ccc(-c3ccccc3)cc2)c2ccccc21, O=C1c2ccccc2C(=O)N1c1cccc2cnccc12, Cc1cccc(OC2=NS(=O)(=O)c3ccccc32)c1, O=C1c2ccccc2C(=O)N1Cc1cccnc1, O=C1c2ccccc2C(=O)N1Cc1ccccc1, O=C1c2ccccc2C(=O)N1c1ccc(O)cc1, CCSC1=NS(=O)(=O)c2ccccc21, O=S1(=O)N=C(Sc2cccc3cccnc23)c2ccccc21, O=C1c2ccccc2C(=O)N1c1cccc2ccncc12, CC(=O)Nc1ccccc1OC1=N[S+](=O)([O-])c2ccccc21, N#Cc1ccccc1OC1=NS(=O)(=O)c2ccccc21, O=C1c2ccccc2C(=O)N1Cc1ccccn1, O=C1c2ccccc2C(=O)N1Cc1ccncc1
